Measured values: PubChem BioAssay (Tox21)
Records with an inconclusive call do not appear. Unmarked numbers belong to inactive results. Activity calls are given as the source filed them. Calls come from the whole dose curve; as a rule, active = well fitted activation curve with a large enough effect in the repeat runs; inconclusive = weak or mixed curves; inactive = no such curve, though single readings can be large or run the other way.

These molecules were tested against Nuclear receptor subfamily 1 group I member 3 (Homo sapiens) (UniProt Q14994) (assay: qHTS assay to identify small molecule agonists of the constitutive androstane receptor (CAR) signaling pathway (AID 1224839; note: nearly all actives have a fitted effect of over 15% in size;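 for activation: HepG2 cells stably carrying human CAR and a CYP2B6 luciferase reporter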)). Settings: HepG2 hCAR CYP2B6-luciferase, agonist mode, 24 h; series mostly up to 92.4 µM; activation: at the top concentration.
Excerpt: National Center for Advancing Translational Sciences [NCATS] NIH Chemical Genomics Center [NCGC] U.S. Environmental Protection Agency [EPA] National Institutes of Environmental Health Sciences [NIEHS] National Toxicology Program [NTP] Assay overview: The constitutive androstane receptor (CAR) is a nuclear receptor which regulates multiple drug metabolizing enzymes (DMEs) and transporters. Activating CAR will generally increase the transcription and subsequent translation of CYP2B6 and CYP3A4. These two DMEs represent about 50% of the drug metabolizing potential in the body. […] Recently, there have also been studies performed indicating CARs role in energy metabolism and cancer therapy. Therefore, inducing CARs activity could have a potential effect on diabetes and cancer. Identifying environmental toxins and compounds which modulate CAR, through the use of the Tox21 10K compound collection, will be an important step in determining the toxicity and potential therapeutic effects these factors will have on the human body.
Assay Protocol Summary: A double-stable (hCAR and CYP2B6-2.2kb) transfected cell line, derived from human hepatoma (HepG2) cells, was utilized for the duration of the quantitative high-throughput screens. The HepG2-CYP2B6-hCAR cells suspended in DMEM culture medium supplemented with 10% FBS, 5 ug/mL blasticidin, 0.5 mg/mL geneticin, 100 U/mL penicillin and 100 ug/mL streptomycin were dispensed at 2500 cells/4 uL/well in 1536-well white solid bottom plates using a Multidrop Combi. After the assay plates were incubated at 37 C/5% CO2 for 4 hrs, 23 nL of compounds at 15 concentrations (from 5-48 columns) or positive control (from 1 to 4 columns) were transferred to the assay plates using a Pintool station. One uL of PK11195, was added using a Flying Reagent Dispenser to generate a final concentration of 0.75 uM PK11195 inside each well. After a 24 hr incubation period at 37 C/5% CO2, four uL of ONE-Glo reagent was added into the assay plates using a Flying Reagent Dispenser. After a 30 min incubation period at room temperature, the luminescence intensity in the assay plates was measured using a ViewLux plate reader.
% is set by controls: 0 for no effect and ±100 for the full control effect; potency is the fitted concentration of half-maximal effect.

Sequence of Nuclear receptor subfamily 1 group I member 3 (Homo sapiens) (Q14994 whole entry, looked up): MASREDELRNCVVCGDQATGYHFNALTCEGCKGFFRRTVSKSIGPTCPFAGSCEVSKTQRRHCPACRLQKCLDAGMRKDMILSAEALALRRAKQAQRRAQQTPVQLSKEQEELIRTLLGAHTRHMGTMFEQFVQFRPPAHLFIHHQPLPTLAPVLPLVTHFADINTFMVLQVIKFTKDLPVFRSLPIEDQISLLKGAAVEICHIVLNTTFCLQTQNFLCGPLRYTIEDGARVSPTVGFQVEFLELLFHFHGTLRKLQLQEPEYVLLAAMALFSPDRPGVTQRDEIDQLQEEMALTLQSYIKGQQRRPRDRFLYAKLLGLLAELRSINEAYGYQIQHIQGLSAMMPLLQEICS

Compound | activation | Potency
CCC(=O)O[C@]1(C(=O)COC)[C@@H](C)C[C@H]2[C@@H]3CCC4=CC(=O)C=C[C@]4(C)C3(F)[C@@H](O)C[C@@]21C (stereo not given in full) | 0.461% [at 42.5 µM] | –
CCCCCCCCCCCCN1CCOCC1 | -0.0618% | –
CCN(CCCCOC(=O)c1ccc(OC)c(OC)c1)C(C)Cc1ccc(OC)cc1 (stereo not given) | -2.61% [at 42.5 µM] | –
O=C(O)c1cc(C(=O)O)cc([N+](=O)[O-])c1 | 0.717% | –
O=c1c2ccccc2oc2ccccc12 | – | 24.3 µM (active)
Cc1cc(C)c(C)c(O)c1 | -2.08% | –
CC(C)(C(=O)O)c1ccc(C(O)CCCN2CCC(C(O)(c3ccccc3)c3ccccc3)CC2)cc1 (stereo not given) | -0.342% [at 42.5 µM] | –
CC(C)C/C=C(\C=O)c1ccccc1 | 8.12% | –
Cc1ccc(S(=O)(=O)NC(=O)NC2CCCC2)cc1 | -2.24% [at 42.5 µM] | –
COc1ccc(C(=O)Nc2ccccc2)cc1[N+](=O)[O-] | – | 30.9 µM (active)
CC(C)Oc1ccccc1O | -3.48% | –
CCN(CC)CC(=O)OCC(=O)[C@@]1(O)CC[C@H]2[C@@H]3CCC4=CC(=O)CC[C@]4(C)[C@H]3[C@@H](O)C[C@@]21C | -1.36% [at 42.5 µM] | –
CC(C(=O)O)c1ccc(/C=C2\CCCCC2=O)cc1 (stereo not given) | – | 26.6 µM (active)
Cc1c(Cl)cccc1Nc1ccccc1C(=O)O | 5.51% [at 42.5 µM] | –
Nc1cccc2c(=O)[nH][nH]c(=O)c12 | -0.594% | –
NC(=O)c1cc[n+](CC2=C(C(=O)[O-])N3C(=O)[C@@H](NC(=O)Cc4cccs4)[C@H]3SC2)cc1 | 0.532% [at 42.5 µM] | –
Cc1c(N=C=O)cccc1N=C=O | -2.7% | –
O=C1c2ccccc2C(=O)c2c1ccc(O)c2O | 0.997% [at 42.5 µM] | –
CC(C)=CCCC(C)C=O (stereo not given) | -0.784% | –
[O-][n+]1ccc(Cl)cc1 | -1.83% | –

Compound | activation | Potency
CCOc1ccc2c(c1)C(C)CC(C)(C)N2 (stereo not given) | – | 27.3 µM (active)
CC(=O)OCC(=O)[C@@]1(O)CC[C@H]2[C@@H]3CCC4=CC(=O)C=C[C@]4(C)[C@@]3(F)[C@@H](O)C[C@@]21C | -0.633% [at 42.5 µM] | –
Cc1ccc(NC(=O)c2ccc(CN3CCN(C)CC3)cc2)cc1Nc1nccc(-c2cccnc2)n1 | – | 13.3 µM (active)
O=C(O)c1ccc2cc(O)ccc2c1 | 9.37% | –
O=[N+]([O-])c1ccc(Cl)cc1Cl | 5.7% | –
CCCCOC(=O)C(C)Oc1ccc(Oc2ccc(C(F)(F)F)cn2)cc1 (stereo not given) | 0.107% | –
O=C(O)c1ccccc1-n1cc(C(=O)O)c(=O)c2cc(Nc3c(F)cc(F)cc3Cl)c(Cl)cc21 | -2.61% | –
O=C1c2ccccc2C(=O)C1c1ccc2ccccc2n1 | – | 6.05 µM (active)
O=C(OCCCCCOC(=O)c1ccccc1)c1ccccc1 | 6.88% | –
CC(C)NC(=O)c1ccccc1N | 5.01% | –
CC1(C)[C@@H]2CC[C@]3(C2)[C@@H]1C(=O)CCC3(C)C | 14.1% | –
O=C(c1ccco1)N1CCNCC1 | -1.58% [at 42.5 µM] | –
CCc1ccc2c(c1)C(=O)c1ccccc1C2=O | – | 27.3 µM (active)
Cc1nc(C)c(C)nc1C | -2.5% | –
CCOC(OCC)OCC | -3% | –
O=C1c2ccccc2C(=O)C1c1ccc2cc(S(=O)(=O)O)cc(S(=O)(=O)O)c2n1 | – | 41.7 µM (active)
C=CC(O)CCCCC (stereo not given) | -0.679% | –
CO[C@@H]1[C@@H](O[C@@H]2O[C@H](C)[C@@H](O[C@H]3C[C@@](C)(O)[C@@H](O)[C@H](C)O3)[C@H](N(C)C)[C@H]2O)[C@@H](CC=O)C[C@@H](C)[C@@H](O[C@@H]2CC[C@H](N(C)C)[C@@H](C)O2)/C=C/C=C/C[C@@H](C)OC(=O)C[C@H]1OC(C)=O | 2.03% [at 42.5 µM] | –
CC(C)C[C@H](NC(=O)[C@H](Cc1ccccc1)NC(=O)c1cnccn1)B(O)O | -16.2% [at 42.5 µM] | –
C=CC(=O)OCCCCCCCCCC | -0.353% | –
